Where “and” joins values, the source holds several entries; their conditions need not be identical. Identical values can stand only once. Calls of active or inactive are those of the source. Unless noted, the call rests on the fitted dose curve; in most records, active means well fitted curve in the direction sought with a large enough effect in the repeat runs; inconclusive means weak or mixed curves; inactive means no such curve, though single readings can be large; an effect the other way counts as inactive or inconclusive.
Assays:
[1] = qHTS assay to identify small molecule antagonists of the thyroid receptor (TR) signaling pathway - cell viability counter screen (AID 743064); further: nearly all actives have a fitted effect of over 50% in size; further: potency means the concentration at half of the fitted maximal effect
How it was run: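 GH3.TRE-Luc rat pituitary cells carrying a TRE-luciferase reporter were treated with compound plus 1 nM T3 (final) for 23.5 h at 37 °C. Viability was then read in the same wells by CellTiter-Fluor fluorescence after a further 30 min.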

[2] = qHTS assay to identify small molecule antagonists of the thyroid receptor (TR) signaling pathway (AID 743065); further: nearly all actives have a fitted effect of over 55% in size; further: potency means the concentration at half of the fitted maximal effect
How it was run: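 GH3.TRE-Luc rat pituitary cells carrying two TR response elements driving luciferase were plated for 4 h, given compound plus 1 nM T3 (final), and incubated 23.5 h at 37 C. ONE-Glo luminescence measured reporter inhibition; CellTiter-Fluor fluorescence tracked cytotoxicity.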

[3] = system: thyroid hormone receptor (rat, GH3 cells); assay: qHTS assay to identify small molecule agonists of the thyroid receptor (TR) signaling pathway (AID 743066; calls by dose curve)
[4] = qHTS assay to identify small molecule antagonists of the estrogen receptor alpha (ER-alpha) signaling pathway - cell viability counter screen (AID 743074; calls by dose curve; further: nearly all actives have a fitted effect of over 45% in size; further: potency means the concentration at half of the fitted maximal effect)
[5] = biological target: Estrogen receptor (Homo sapiens) (UniProt P03372); assay: qHTS assay to identify small molecule agonists of the estrogen receptor alpha (ER-alpha) signaling pathway (AID 743075; calls by dose curve; further: potency means the concentration at half of the fitted maximal effect)
Estrogen receptor (Homo sapiens), sequence (P03372 whole entry, looked up): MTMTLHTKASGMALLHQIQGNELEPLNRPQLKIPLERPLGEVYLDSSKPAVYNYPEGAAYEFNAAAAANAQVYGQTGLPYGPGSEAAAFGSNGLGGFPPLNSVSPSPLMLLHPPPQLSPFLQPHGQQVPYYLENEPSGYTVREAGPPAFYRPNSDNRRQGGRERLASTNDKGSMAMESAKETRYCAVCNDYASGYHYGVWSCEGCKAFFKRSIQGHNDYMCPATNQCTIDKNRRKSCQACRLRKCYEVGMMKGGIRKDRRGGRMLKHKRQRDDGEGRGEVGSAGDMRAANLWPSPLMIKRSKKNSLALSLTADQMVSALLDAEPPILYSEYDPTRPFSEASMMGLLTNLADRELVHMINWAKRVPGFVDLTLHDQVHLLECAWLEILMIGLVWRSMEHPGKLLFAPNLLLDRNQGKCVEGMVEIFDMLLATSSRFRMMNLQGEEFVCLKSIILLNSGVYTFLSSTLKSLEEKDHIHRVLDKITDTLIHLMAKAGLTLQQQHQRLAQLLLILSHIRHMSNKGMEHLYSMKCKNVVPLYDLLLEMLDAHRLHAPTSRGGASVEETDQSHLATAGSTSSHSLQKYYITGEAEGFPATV

[6] = biological target: Estrogen receptor (Homo sapiens) (UniProt P03372); assay: qHTS assay to identify small molecule agonists of the estrogen receptor alpha (ER-alpha) signaling pathway using the BG1 cell line (AID 743079); further: nearly all actives have a fitted effect of over 20% in size
[7] = qHTS assay to identify small molecule antagonists of the estrogen receptor alpha (ER-alpha) signaling pathway using the BG1 cell line (AID 743080; calls by dose curve;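 further: BG1 cells stimulated with 17beta-estradiol alongside compound; nearly all actives have a fitted effect of over 25% in size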; further: potency means the concentration at half of the fitted maximal effect)
How it was run: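 Seeding, 24 h rest, compound transfer from DMSO, 17beta-estradiol addition, 21.5 h incubation, CellTiter-Fluor (30 min, 37 C), then ONE-Glo (30 min, room temperature): this sequence was run on BG1-Luc-4E2 reporter cells.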

[8] = qHTS assay to identify small molecule antagonists of the estrogen receptor alpha (ER-alpha) signaling pathway using the BG1 cell line - cell viability counter screen (AID 743081);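 further: compound given together with 17beta-estradiol as the ER stimulus; nearly all actives have a fitted effect of over 45% in size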; further: potency means the concentration at half of the fitted maximal effect
Aromatase (Homo sapiens) = Aromatase (Homo sapiens) (UniProt P11511); assay: qHTS assay to identify aromatase inhibitors (AID 743083); further: nearly all actives have a fitted effect of over 55% in size; further: potency means the concentration at half of the fitted maximal effect
Aromatase (Homo sapiens), sequence (P11511 whole entry, looked up): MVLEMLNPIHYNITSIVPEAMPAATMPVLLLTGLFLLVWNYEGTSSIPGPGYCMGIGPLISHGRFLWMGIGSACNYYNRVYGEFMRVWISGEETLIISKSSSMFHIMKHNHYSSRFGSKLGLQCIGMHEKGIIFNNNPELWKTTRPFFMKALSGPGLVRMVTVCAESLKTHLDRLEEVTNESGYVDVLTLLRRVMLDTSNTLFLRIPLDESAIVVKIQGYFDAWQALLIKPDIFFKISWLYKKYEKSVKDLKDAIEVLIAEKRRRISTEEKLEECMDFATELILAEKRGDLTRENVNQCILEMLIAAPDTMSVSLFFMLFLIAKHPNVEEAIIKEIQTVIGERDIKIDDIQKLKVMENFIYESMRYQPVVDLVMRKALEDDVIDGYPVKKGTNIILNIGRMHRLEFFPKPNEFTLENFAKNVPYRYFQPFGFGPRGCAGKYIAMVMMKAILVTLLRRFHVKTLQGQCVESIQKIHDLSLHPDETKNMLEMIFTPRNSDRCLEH

[9] = qHTS assay to identify aromatase inhibitors - cell viability counter screen (AID 743084);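 further: cells stimulated with testosterone during compound exposure; nearly all actives have a fitted effect of over 55% in size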; further: potency means the concentration at half of the fitted maximal effect
[10] = biological target: Aryl hydrocarbon receptor (Homo sapiens) (UniProt P35869); assay: qHTS assay to identify small molecule that activate the aryl hydrocarbon receptor (AhR) signaling pathway (AID 743085); further: nearly all actives have a fitted effect of over 15% in size; further: potency means the concentration at half of the fitted maximal effect;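 on activation: HG2L7.5c1 human HepG2 liver cells with stably integrated DRE-driven firefly reporter; series mostly up to about 70 µM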
Aryl hydrocarbon receptor (Homo sapiens), sequence (P35869 whole entry, looked up): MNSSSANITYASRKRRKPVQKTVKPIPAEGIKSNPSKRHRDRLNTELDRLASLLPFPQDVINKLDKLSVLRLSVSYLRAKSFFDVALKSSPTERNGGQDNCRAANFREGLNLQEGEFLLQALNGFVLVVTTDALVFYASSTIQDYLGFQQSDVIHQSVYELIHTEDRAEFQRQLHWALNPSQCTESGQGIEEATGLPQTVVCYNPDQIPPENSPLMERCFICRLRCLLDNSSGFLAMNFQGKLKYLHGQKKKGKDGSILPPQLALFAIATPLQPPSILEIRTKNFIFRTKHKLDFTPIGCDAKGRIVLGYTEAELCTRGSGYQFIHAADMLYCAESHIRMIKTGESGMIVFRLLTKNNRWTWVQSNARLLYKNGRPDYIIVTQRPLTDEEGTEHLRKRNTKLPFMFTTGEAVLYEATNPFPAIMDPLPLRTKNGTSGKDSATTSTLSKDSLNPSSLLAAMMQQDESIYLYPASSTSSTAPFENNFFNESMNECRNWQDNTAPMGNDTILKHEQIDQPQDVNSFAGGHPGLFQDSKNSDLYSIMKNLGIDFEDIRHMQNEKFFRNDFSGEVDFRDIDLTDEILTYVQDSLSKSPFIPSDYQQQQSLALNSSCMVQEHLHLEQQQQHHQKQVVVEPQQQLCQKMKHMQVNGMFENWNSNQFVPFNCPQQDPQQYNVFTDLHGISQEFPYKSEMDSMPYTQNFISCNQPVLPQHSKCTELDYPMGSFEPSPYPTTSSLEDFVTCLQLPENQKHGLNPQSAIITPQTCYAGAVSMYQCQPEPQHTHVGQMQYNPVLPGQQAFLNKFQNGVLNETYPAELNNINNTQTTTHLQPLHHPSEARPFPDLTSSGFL
How it was run: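 HepG2 cells (HG2L7.5c1) stably carrying a firefly luciferase reporter driven by 20 dioxin responsive elements were exposed to compound for 24 h at 37C after a 5 h settling period; luminescence rise (ONE-Glo) indicated activation.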

[11] = qHTS assay to identify small molecule that activate the aryl hydrocarbon receptor (AhR) signaling pathway - cell viability counter screen (AID 743086); further: nearly all actives have a fitted effect of over 45% in size; further: potency means the concentration at half of the fitted maximal effect
How it was run: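 HepG2-AhR-luc (HG2L7.5c1) cells, 4000/well, were preincubated 5 h at 37C, exposed to compound in qHTS format for 24 hr at 37C, then given CellTiter-Fluor for 30 min; viability was read as fluorescence in the reporter wells.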

[12] = qHTS assay to identify small molecule antagonists of the peroxisome proliferator-activated receptor gamma (PPARg) signaling pathway - cell viability counter screen (AID 743194); conditions: Potency: co-treated with 50 nM rosiglitazone unless noted; further: nearly all actives have a fitted effect of over 55% in size; further: potency means the concentration at half of the fitted maximal effect
How it was run: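 PPARg-UAS-bla HEK293H cells were plated, rested 5 h at 37 C, then treated with compounds plus rosiglitazone (50 nM final) for 17 h at 37 C; viability was then read by CellTiter-Glo luminescence after 30 min at room temperature.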

[13] = qHTS assay for small molecule agonists of the antioxidant response element (ARE) signaling pathway (AID 743202; active means well fitted activation curve with a large enough effect in the signal ratio in the repeat runs, not every such curve was filed as active; inconclusive means weak or mixed curves, or effect the other way; inactive means no such curve, though single readings can be large or run the other way; the % refers to the signal ratio)
How it was run: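 Steps: seed ARE-bla HepG2 cells (2,000/well); incubate 5 h at 37 C; add compounds by pin tool; incubate 16 h at 37 C; add FRET substrate; read fluorescence after 2 h at RT.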

[14] = qHTS assay for small molecule agonists of the antioxidant response element (ARE) signaling pathway - cell viability counter screen (AID 743203; calls by dose curve; further: nearly all actives have a fitted effect of over 55% in size; further: potency means the concentration at half of the fitted maximal effect)
How it was run: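 Viability counter screen: CellTiter-Glo luminescence, read after 30 min at room temperature, in ARE-bla HepG2 wells. Compound exposure lasted 16 h at 37C/5% CO2, following a 5 h pre-incubation of the cells after plating.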

[15] = qHTS assay for small molecule activators of the heat shock response signaling pathway - cell viability counter screen (AID 743209); further: nearly all actives have a fitted effect of over 50% in size; further: potency means the concentration at half of the fitted maximal effect
How it was run: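 Cytotoxicity counter screen run in the same wells as the heat-shock bla reporter assay: HeLa HSE-bla cells, 5 h compound exposure at 37 C, viability read by CellTiter-Glo luminescence.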

[16] = qHTS assay for small molecule activators of the heat shock response signaling pathway (AID 743210; active means well fitted activation curve with a large enough effect in the signal ratio in the repeat runs, with a control signal flat, not every such curve was filed as active; inconclusive means weak or mixed curves; the % refers to the signal ratio; further: potency means the concentration at half of the fitted maximal effect;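 on activation: HeLa cells with beta-lactamase reporter driven by heat shock elements; series mostly up to about 63 µM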)
How it was run: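 Activation of heat shock element-controlled beta-lactamase expression is measured in HeLa cells by LiveBLAzer FRET fluorescence, with compound exposure lasting 5 h at 37 C and substrate loading 2.5 h at room temperature.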

[17] = biological target: Estrogen receptor (Homo sapiens) (UniProt P03372); assay: qHTS assay to identify small molecule antagonists of the estrogen receptor alpha (ER-alpha) signaling pathway (AID 743069; active means well fitted curve in the direction sought with a large enough effect in the signal ratio in the repeat runs, not every such curve was filed as active; inconclusive means weak or mixed curves, or effect the other way; inactive means no such curve, though single readings can be large or run the other way; the % refers to the signal ratio; further: potency means the concentration at half of the fitted maximal effect)
How it was run: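 Screening used a UAS-driven beta-lactamase reporter integrated into HEK293 cells expressing ER-alpha, stimulated with 17beta-estradiol alongside test compounds over 18 hr at 37C; signal came from LiveBLAzer B/G FRET fluorescence.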

[18] = biological target: Peroxisome proliferator-activated receptor gamma (Homo sapiens) (UniProt P37231); assay: qHTS assay to identify small molecule agonists of the peroxisome proliferator-activated receptor gamma (PPARg) signaling pathway (AID 743094; active means well fitted activation curve with a large enough effect in the signal ratio in the repeat runs, not every such curve was filed as active; inconclusive means weak or mixed curves, or effect the other way; inactive means no such curve, though single readings can be large or run the other way; the % refers to the signal ratio)
Peroxisome proliferator-activated receptor gamma (Homo sapiens), sequence (P37231 whole entry, looked up): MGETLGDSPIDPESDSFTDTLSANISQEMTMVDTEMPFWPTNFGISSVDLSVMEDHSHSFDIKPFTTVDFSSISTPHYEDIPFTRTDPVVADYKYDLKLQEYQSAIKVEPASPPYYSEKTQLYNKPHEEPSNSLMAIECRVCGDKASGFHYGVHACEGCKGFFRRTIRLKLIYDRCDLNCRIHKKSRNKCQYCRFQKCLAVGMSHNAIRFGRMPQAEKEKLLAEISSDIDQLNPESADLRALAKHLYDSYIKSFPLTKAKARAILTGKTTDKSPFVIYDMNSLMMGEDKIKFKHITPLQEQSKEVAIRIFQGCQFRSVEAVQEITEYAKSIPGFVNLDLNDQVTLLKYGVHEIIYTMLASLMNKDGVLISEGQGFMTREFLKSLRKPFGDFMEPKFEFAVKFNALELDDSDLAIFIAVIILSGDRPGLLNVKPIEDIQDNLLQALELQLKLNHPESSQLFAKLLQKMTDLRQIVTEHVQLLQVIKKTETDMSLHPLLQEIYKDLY
How it was run: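 Agonist activity was taken from a beta-lactamase reporter (FRET substrate, 1 h at room temperature) in HEK293H cells carrying a PPARg UAS-bla construct. Compounds in DMSO were incubated 17 h at 37C after a 5 h cell pre-incubation.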

[19] = biological target: Peroxisome proliferator-activated receptor gamma (Homo sapiens) (UniProt P37231); assay: qHTS assay to identify small molecule antagonists of the peroxisome proliferator-activated receptor gamma (PPARg) signaling pathway (AID 743191; calls by dose curve; further: series mostly up to about 63 µM; nearly all actives have a fitted effect of over 30% in size)
How it was run: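 GeneBLAzer PPARg UAS-bla HEK293H cells carrying a UAS-driven beta-lactamase reporter were plated at 3000 cells/well, preincubated 5 h at 37C, then given compound for 17 h at 37C; LiveBLAzer B/G FRET substrate was read after 1 h at room temperature.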

Measured: Potency

CC[C@H]1C[C@@H]2C[C@H]3c4[nH]c5ccc(OC)cc5c4CCN(C2)[C@@H]13
active: [1] 60.1 µM | [2] 30.1 µM | [10] 8.49 µM | [16] 45.9 µM
not listed: [17] | [18] | [19]
inactive: all other assays above

CNC(C)Cc1ccc2c(c1)OCO2 (configuration not stated)
not listed: [8] | [15] | [16]
inactive: all other assays above

COC(=O)N(C(=O)N1CO[C@@]2(C(=O)OC)Cc3cc(Cl)ccc3C2=N1)c1ccc(OC(F)(F)F)cc1
active: [2] 11.8 µM | [17] 47.3 µM [cytotoxic]
inactive: [1] | [3] | [4] | [7] | [8] | [9] | [10] | [11] | [14] | [15]

Cc1cc(C)c(C2=C(OC(=O)CC(C)(C)C)C3(CCCC3)OC2=O)c(C)c1
not listed: [12] | [13] | [18] | [19]
inactive: all other assays above

Cc1cc(C(F)(C(F)(F)F)C(F)(F)F)ccc1NC(=O)c1cccc(I)c1C(=O)NC(C)(C)CS(C)(=O)=O
active: [2] 21.8 µM
not listed: [6] | [13] | [16] | [17]
inactive: all other assays above

CCCCCCCCCBr
not listed: [17] | [18] | [19]
inactive: all other assays above

O=C(O)c1cc[c]([Hg][Cl])cc1
inactive: [3] | [17] | [4] | [8] | [10] | [11]
active: [1] 17.2 µM | [2] 6.86 µM | [5] 49 µM [activator] | Aromatase (Homo sapiens) 61.1 µM | [9] 61.1 µM | [14] 54.5 µM

C[C@H]1O[C@@H](O[C@H]2[C@@H](O)C[C@H](O[C@H]3[C@@H](O)C[C@H](O[C@H]4CC[C@@]5(C)[C@H](CC[C@@H]6[C@@H]5CC[C@]5(C)[C@@H](C7=CC(=O)OC7)CC[C@]65O)C4)O[C@@H]3C)O[C@@H]2C)C[C@H](O)[C@@H]1O
active: [4] 33.8 nM and 19.6 nM | [7] 0.548 µM | [12] 7.8 nM and 33.5 nM | [14] 10.9 nM and 6 nM | [15] 87.7 nM and 376 nM
inactive: [1] | [2] | [3] | [5] | [8] | Aromatase (Homo sapiens) | [9] | [11]

O=C(NC(=O)c1c(F)cccc1F)Nc1cc(Cl)c(OC(F)(F)C(F)F)c(Cl)c1
active: [10] 0.137 µM
not listed: [6] | [7] | [13] | [17] | [18]
inactive: all other assays above

C[C@@H]1CC[C@@]2(OC1)O[C@H]1[C@@H](O)[C@H]3[C@@H]4CC[C@H]5C[C@@H](O[C@@H]6O[C@H](CO)[C@H](O[C@@H]7O[C@H](CO)[C@@H](O)[C@H](O[C@@H]8OC[C@@H](O)[C@H](O)[C@H]8O)[C@H]7O[C@@H]7O[C@H](CO)[C@@H](O)[C@H](O[C@@H]8O[C@H](CO)[C@@H](O)[C@H](O)[C@H]8O)[C@H]7O)[C@H](O)[C@H]6O)[C@H](O)C[C@]5(C)[C@H]4CC[C@]3(C)[C@H]1[C@@H]2C
inactive: [3] | [10]
active: [1] 2.05 µM | [2] 2.58 µM | [4] 10.4 µM | [5] 41.3 µM [inconclusive] | [8] 64.9 µM | Aromatase (Homo sapiens) 9.16 µM | [9] 2.9 µM | [11] 20.5 µM | [14] 20.5 µM | [15] 29.2 µM

BrCBr
not listed: [17] | [19]
inactive: all other assays above

CC(=O)c1cc(C(C)(C)C)cc2c1CCC2(C)C
active: [1] 43.3 µM | [2] 48.6 µM | Aromatase (Homo sapiens) 68.6 µM
not listed: [4] | [7] | [9] | [15] | [16] | [17]
inactive: all other assays above

[Hg+2].[I-].[I-]
inactive: [3] | [10]
active: [1] 1.54 µM | [2] 0.77 µM | [4] 43.6 µM | [5] 54.9 µM [inconclusive] | [8] 68.6 µM | Aromatase (Homo sapiens) 8.63 µM | [9] 6.86 µM | [12] 8.71 µM | [14] 9.69 µM | [15] 27.5 µM

O=C(CBr)c1ccc(O)cc1
inactive: [1] | [2] | [3] | [4] | [8] | Aromatase (Homo sapiens) | [9] | [10] | [11] | [12] | [14]

Source: PubChem BioAssay (Tox21)
